HIV RNase H inh: HIV-1 RT RNase H inhibitors, primary screen, biochemical, fluorescence | 65,000 compounds, 1.9% hits | RT-RNase H RNA/DNA duplex cleavage | AID 565, 2006 | inhibition, % at 10 µM; in the data active = inhibition above about 50%
* hit, by the source's call. This excerpt belongs to a sample that is enriched for hits.

SMILES | HIV RNase H inh
Cc1ccc(-c2nnn(CC(=O)N(c3ccccc3)C(C(=O)NC3CCCC3)c3ccco3)n2)o1 (centres undefined) | 60*
COc1cccc2cc3c(=O)n(-c4ccccc4)nc-3oc12 | 53*
C=CCNc1nc2c3ccccc3n(C(C)=O)c2s1 | 13
O=C(Nc1ccc(N2CCN(C(=O)c3ccco3)CC2)cc1)c1ccc(F)cc1 | -4
O=C(Nc1ccc(N2CCCCC2)c(C(=O)O)c1)c1ccco1 | -15
Cc1ccc(N2CCCCn3c2nc2c3c(=O)n(CC(=O)O)c(=O)n2C)cc1 | -7
O=C(c1cccc(Cl)c1)N1CCN(C(=O)c2ccco2)CC1 | -8
COc1ccc(C2CC(=O)N3C(=C2C#N)SCC3(O)c2ccccc2)cc1 (centres undefined) | -4
CC1(C(=O)NCc2cccnc2)CCC(=O)N1Cc1cccs1 (centres undefined) | -12
S=c1[nH]nc(-c2ccco2)n1-c1cccc2ccccc12 | 54*
Cc1cccc(S(=O)(=O)c2c(N)n(Cc3ccco3)c3nc4ccccc4nc23)c1 | 3
CC1(C)Cc2c(c(-c3ccccc3)[nH]c(=O)c2C#N)CS1 | 3
CC(=O)NC(CC(C)C)C(=O)NC(=O)NCc1ccccc1 (centres undefined) | -17
Cc1ccccc1Cc1c(C)nc2c(C(=O)NCc3ccco3)cnn2c1C | -51
CCN(CC)C(=O)CSc1nc(C)cc(-c2cccs2)c1C#N | 25
CCOc1ccccc1NC(=O)c1c(NC(=O)CNCc2ccco2)sc2c1CCC2 | 72*
Cc1cc(C)cc(OCC(=O)Nc2ccccc2C(=O)NCc2ccco2)c1 | 60*
CCOC(=O)CSc1nnc(CNC(=O)c2ccc(OC)cc2)n1C1CCCCC1 | -4
COc1cc(C)c(C#N)c(OC)n1 | -1
Cc1cccc(-n2nnnc2SCc2csc(-c3ccccc3)n2)c1 | -68
CCCOC(=O)C1=C(C)NC2=C(C(=O)CCC2)C1c1cccc(OC)c1OC (centres undefined) | -3
O=C(Nc1ccc(CN2CCOCC2)cc1)c1cc2ccccc2oc1=O | -4
CC1Cc2nc(SCC(=O)NCc3ccco3)n(Cc3ccccc3)c(=O)c2S1 (centres undefined) | -23
Cc1nc(Nc2cccc(C(F)(F)F)c2)nc2c1C(=O)CC(C)C2 (centres undefined) | 51*
COC(=O)c1nn2c(C(F)(F)F)cc(-c3ccc(Br)o3)nc2c1Br | 64*
SMILES | HIV RNase H inh
Cc1[nH]nc2c1C(c1cn[nH]c1-c1ccc(F)cc1)C(C#N)=C(N)O2 (centres undefined) | 2
O=C(CNS(=O)(=O)c1ccc(Br)s1)N1CCC(N2CCCCC2)CC1 | -19
CN(C)c1nc(OCC(=O)NC(C)(C)C)nc(N(C)C)n1 | -10
Cn1c(=O)[nH]c(=O)c2c1nc(N1CCCCC1)n2CCSc1ncccn1 | -8
COc1cc(NC(=O)c2cc(C(C)C)on2)cc(OC)c1OC | -5
Cc1sc(NC(=O)CSc2nnc(-c3ccc(F)cc3)o2)c(C#N)c1C | 6
CCSC1=C(C#N)C(c2ccc(OC)c(OC)c2)CC(=O)N1 (centres undefined) | -7
CCCS(=O)(=O)c1nnnn1-c1cccc(OC)c1 | 55*
CC(C)Oc1ccc(CSc2nnc3n(C)c(=O)c4c5c(sc4n23)CCCC5)cc1 | 9
Cc1cc(C)nc(SC2=CS(=O)(=O)c3ccccc32)n1 | -19
O=C(NCN1C(=O)C2C3C=CC(C3)C2C1=O)Nc1nccs1 (centres undefined) | 55*
COc1ccc(-c2cc(C(F)(F)F)nc(SCCC(=O)N3CCOCC3)n2)cc1 | -6
COc1ccc(CCNC(=O)C2CCN(Cc3nc(-c4ccc(Cl)cc4)oc3C)CC2)cc1OC | -1
Cn1cccc1C1NC(=O)c2c(sc3c2CCC(C(C)(C)C)C3)N1 (centres undefined) | 60*
COc1ccc(-n2ncc3c(N4CCN(c5cccc(C)c5C)CC4)ncnc32)cc1 | 84*
CCC(=O)/C=C1\Sc2ccc(OC)cc2N1CC | -5
O=C(c1ccco1)c1cn[nH]c1-c1ccc(Cl)cc1O | -50
COc1ccccc1CNC(=O)CN(C)CC(=O)Nc1cccc(F)c1 | -14
CCOC(=O)C1CCN(C(=O)C2CCCCC2)CC1 | -6
CCOC(=O)CSc1nnc(C)n1N | -7
Cc1ccc(NC(=O)NC2(C(=O)NCc3ccco3)CCCCC2)cc1 | -7
O=C(CSc1nc2ncccc2[nH]1)NCc1ccccc1 | -9
CC1CCN(Cc2ccc(-c3nn[nH]n3)cc2)CC1 | -7
O=C(N1CCN=C1SCc1cccnc1)C12CC3CC(CC(C3)C1)C2 | -19
CCOC(=O)CSC1=C(C#N)C(c2ccccc2F)C(C(C)=O)=C(C)N1 (centres undefined) | 1
COc1ccc(CNC(=O)C2COc3ccccc3O2)c(OC)c1 (centres undefined) | -6
S=P(c1ccc(N2CCOCC2)cc1N1CCOCC1)(N1CCOCC1)N1CCOCC1 | 88*
CC1Cc2ccccc2N1C(=O)Cn1c(=O)oc2cc(S(=O)(=O)N3CCCCC3)ccc21 (centres undefined) | -1
CN1C(=O)c2oc3ccccc3c(=O)c2C1c1ccccn1 (centres undefined) | -6
